Measured values reported in PubChem BioAssay (NCI).
This is part of a sample that, as a whole, favours compounds with a hit. Of some 83,000 tested, about 20% had one in any assay.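 48-hour exposure, single concentration, 96-well plates; percent growth endpoint where 0 means no net growth. Active: below 10.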 Unmarked numbers belong to inactive results.

tested on: HOP-62 NSCLC; assay: NCI-60 one-dose screen, 48 h (100 = growth as untreated, 0 = no growth, -100 = all killed); conditions: 10 µM unless noted

| Structure (SMILES) | growth [%] |
| --- | --- |
| COc1ccc(S(=O)(=O)N(C)c2oc(-c3ccc(Cl)cc3)nc2C#N)cc1 | 82.7 |
| O=C(CSc1nnc(-c2ccc(Cl)c(Cl)c2)n1-c1ccccc1)Nc1ccc(C(=O)/C=C/c2ccc(Cl)cc2)cc1 | 91.1 |
| Cc1ccc(C(F)(F)F)cc1N1CCN(C(=O)[C@H]2C[C@H]2c2ccc(C(F)(F)F)nc2)CC1 | 97.7 |
| COc1ccc(S(=O)(=O)NC2c3ccccc3CC2O)cc1OC (stereo not given) | 102 |
| CN1CCN(Cc2ccc(NC(=O)c3cncc(C#Cc4c(N)ncc5cc(F)ccc45)c3)cc2C(F)(F)F)CC1 | 45.1 |
| COc1ccccc1NC(=O)n1c(=O)cc(C)c2ccc(O)cc21 | 102 |
| CCCCCC(C)(O)C(C(=O)O)c1ccccc1 (stereo not given) | 101 |
| C=C(C)[C@@H]1CC[C@]2(C(=O)NC(C)=O)CC[C@]3(C)[C@H](CC[C@@H]4[C@@]5(C)CCCNC(C)(C)[C@@H]5CC[C@]43C)[C@@H]12 | 56.4 |
| Nc1nc(N)c2c(n1)NC(c1cccc(Nc3ccnc4cc(C(F)(F)F)ccc34)c1)CC(c1ccc(Cl)cc1)=N2 (stereo not given) | 52 |
| COc1cccc(-c2cc(-c3ccc(Nc4nc(Nc5ccc(Cl)cc5)nc(Nc5ccc(Cl)cc5)n4)cc3)nc(N)c2C#N)c1 | 95 |
| Cc1cc(=O)oc2cc(Oc3nc(-c4ccccc4)cn4c(-c5ccccc5)cnc34)ccc12 | 68.7 |
| COc1cc(OC)cc(C(=O)Nc2cnc(Nc3ccc(N4CCOCC4)nc3)nc2Oc2ccc(C(F)(F)F)cc2)c1 | 43.1 |
| COc1ccc(Cn2cc3c(c2)-c2oncc2CC3)cc1 | 58.8 |
| CN1CCN(Cn2nc(-c3cc(Cl)cc(Cl)c3Cl)oc2=S)CC1 | 93.9 |
| CC(C)(C)CC(C)(C)Nc1c(-c2c(O)c3ccccc3oc2=O)nc2sccn12 | 85 |
| O=C(O)CCCN1C(=O)CSC1=S | 103 |
| CC1(C)CC(=O)C2=C(C1)OC(C(=O)c1ccccc1)C2c1cccc(Oc2ccccc2)c1 (stereo not given) | 66.7 |
| O=C(OCc1ccc2c(Br)cc(Br)c(O)c2n1)N1CCN(C(=O)c2cc3ccccc3[nH]2)CC1 | 23.3 |
| COc1cc(-c2ccc(-c3ccc(C(=N)N)s3)s2)cc(OC)c1OC | 69.9 |
| C(CCCSC1=NCCN1)CCSC1=NCCN1 | 93.1 |
| COc1ccc(NC(=O)c2sc3nc(C)c(C(=O)c4ccccc4)cc3c2N)cc1 | 97.7 |
| CNc1nc2ncc(-c3c(C)noc3C)cc2n1Cc1ccccc1 | 41.4 |
| COC(=O)[C@H](C)NC(=O)c1ccc(NC(=O)c2[nH]c(C)c(Cl)c2Cl)c(OCCN)c1 | 106 |
| Cc1[nH]c(C(=O)Nc2ccc(C(N)=O)cc2OC(C)C)c(Cl)c1Cl | 92.7 |
| COc1cc(/C=N/NC(=O)c2ccc3nc(-c4ccc(Cl)cc4)[nH]c3c2)cc(OC)c1OC | 81.7 |
